The text below walks through data of PubChem BioAssay AID652054 (National Center for Advancing Translational Sciences (NCATS), 2013).

Out of some 360,000 compounds screened, about 9,100 (2.5%) were called active. Not shown: some 4% with an inconclusive outcome. This is one part of a sample in which actives are shown more often than they occur. Cut-off read from the data, not from the text of the source: active = max response below about -50%; inconclusive = no clear call, values can overlap the other calls; inactive = above that.
% is set by controls: 0 for no effect and ±100 for the full control effect.

D(3) dopamine receptor (Homo sapiens), sequence (P35462 whole entry, looked up): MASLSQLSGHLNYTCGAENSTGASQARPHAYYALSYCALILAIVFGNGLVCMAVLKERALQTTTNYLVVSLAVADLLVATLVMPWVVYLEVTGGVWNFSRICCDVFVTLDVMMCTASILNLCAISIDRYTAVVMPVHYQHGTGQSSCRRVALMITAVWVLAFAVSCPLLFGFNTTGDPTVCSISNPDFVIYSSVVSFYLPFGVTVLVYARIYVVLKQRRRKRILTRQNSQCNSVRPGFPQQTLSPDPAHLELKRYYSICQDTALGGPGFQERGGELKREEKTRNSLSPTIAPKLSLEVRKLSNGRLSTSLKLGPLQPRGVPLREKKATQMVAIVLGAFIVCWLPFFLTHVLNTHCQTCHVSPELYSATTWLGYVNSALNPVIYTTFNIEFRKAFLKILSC

For this test, the target named is D(3) dopamine receptor (Homo sapiens) (UniProt P35462). Description: qHTS of D3 Dopamine Receptor Antagonist: qHTS. To be noted: D3R cells, DiscoveRx beta-arrestin luminescence, antagonist mode; hits give low values. The procedure, abridged:
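Cells expressing the human receptor were seeded at 1500 cells/well, incubated overnight at 37 degrees C in 5% CO2, then exposed to library compounds with dopamine controls for 90 minutes at 37 degrees C before luminescent detection.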
In general terms: qHTS replaces the single test concentration by a dilution series.
Take `CS(=O)(=O)/C(C#N)=C/c1cccn1S(=O)(=O)c1ccc([N+](=O)[O-])cc1`: the max response, negative = inhibition is -13.9% (inactive).
The result for `O=C(Nc1cccc2ccccc12)c1[nH]c(-c2ccccc2)c2c1C(=O)N(C1CC1)C2=O` reads 81% (inactive); that for `O=C1Cc2ccccc2Sc2ccc(Cl)cc21`, -51% (active).
As to `CN(Cc1ccccc1)C(=O)[C@@H]1CCCN1C(=O)[C@@H]1CCCN1C(=O)c1c(F)cccc1F`, the max response, negative = inhibition is -11.2% (inactive).
Consider `CC(C)NS(=O)(=O)c1ccc(NC(=O)c2cccnc2)cc1`, for which the max response, negative = inhibition was 0% (inactive).
The same measure for `CCN(c1ccccc1)S(=O)(=O)c1cc(C(=O)NCc2ccccn2)ccc1C`: 4.76% (inactive); for `CCCOc1ccc(F)cc1-c1cc(C(=O)Nc2ccc(F)cc2)[nH]n1`: 12.6% (inactive); for `FC(F)(F)C1CCCN(c2nsc3ccccc23)C1` (configuration not stated): -81.7% (active).
Consider `COc1ccc(NC(=O)C[C@H]2C(=O)N(CCc3ccccc3)C[C@@H]2C)cc1`, for which the max response, negative = inhibition is 1.09% (inactive).
`CCOC(=O)C1(CC2CCCCO2)CCN(Cc2nc(-c3cccs3)oc2C)CC1` (configuration not stated): the max response, negative = inhibition is -99% (active).
As for `CCN(CC)c1ccc(/C=N/Nc2nc(C)cc(C)n2)c(O)c1`, the max response, negative = inhibition is -81.5% (active).
For `Cc1ccc(C(=O)NC(=S)Nc2ccc3[nH]c(=O)[nH]c3c2)cc1C`, the max response, negative = inhibition is -9.59% (inactive).
The result for `CCN1CCCC1CNC(=O)c1ccc2c(c1)NC(=O)/C(=C\c1ccccc1F)S2` (configuration not stated) reads -21.4% (inactive); that for `COc1cccc(NC(=O)[C@H](Cc2c[nH]c3ccccc23)NC(=O)[C@@H]2Cc3ccccc3CN2)c1`, 0% (inactive); that for `Cc1cc(Br)cn2c(Cc3ccccc3C(F)(F)F)c(-c3ccc(Cl)cc3)nc12`, 3.99% (inactive).
The result for `CC(C)(Oc1ccc(C2CC2(Cl)Cl)cc1)C(=O)O` (configuration not stated) reads -111% (active); that for `CCc1c(-c2ccc(F)cc2)ncn1Cc1cccc(-c2ccccc2)c1`, -10.3% (inactive); that for `COc1cccc(-c2nc(CS(=O)CC(=O)NCc3ccc(F)cc3)c(C)o2)c1` (configuration not stated), -12.9% (inactive).
With `Cc1ccc(NC(=O)COC(=O)CN2CCSC2=O)cc1F`, the max response, negative = inhibition was 37.5% (inactive).
As for `COC(=O)[C@@]12C[C@@H](CC(=O)NCc3cccc(C(F)(F)F)c3)C(=O)N(Cc3ccco3)C1=CCC(C)(C)C2`, the max response, negative = inhibition was -1.5% (inactive).
The same measure for `CCOc1ccc(CNC(=O)CCC(=O)N2CCSc3ccccc32)cc1`: 10.8% (inactive); for `CCC(C)C(CO)NC(=O)/C=C/[C@H]1O[C@@H](n2cnc3c(NC(=O)c4ccccc4)ncnc32)[C@H](O)[C@@H]1O` (some centres not stated): 10.7% (inactive).
Regarding `CC1CCc2sc(C(=O)NCC(c3ccco3)N3CCCCC3)cc2C1` (configuration not stated), the max response, negative = inhibition is -82.1% (active).
Turning to `COCCNC(=O)C1CCCN(Cc2ccccc2Cl)CC1` (configuration not stated), the max response, negative = inhibition is 57.8% (inactive).
As for `COC(=O)[C@]12CCCCC=C1N(Cc1cccc3ccccc13)C(=O)[C@H](CC(=O)N1CCOCC1)C2`, the max response, negative = inhibition is -10.3% (inactive).
For the molecule `O=C(NC1CCN(Cc2ccccc2)CC1)c1ccccc1F`, the max response, negative = inhibition was -72.3% (active).
Turning to `COCCNCCOCCOc1cccc(OC)c1`, the max response, negative = inhibition was 6.73% (inactive).
With `COc1ccc(Sc2ccc(NC(=O)c3cccc(Cl)c3)cc2C#N)cc1`, the max response, negative = inhibition is 28.7% (inactive).
With `CN(Cc1cn(Cc2ccc(C(F)(F)F)cc2)nn1)C1CN(Cc2cn(Cc3ccc(C(F)(F)F)cc3)nn2)S(=O)(=O)C1` (configuration not stated), the max response, negative = inhibition is 0% (inactive).
Consider `NS(=O)(=O)c1ccc(CNC(=O)c2cc(S(=O)(=O)N3CCOCC3)ccc2N2CCCC2)cc1`, for which the max response, negative = inhibition was 0% (inactive).
The result for `O=C1CC[C@@H](C(=O)N2CSC[C@@H]2C(=O)Nc2ccc(C(F)(F)F)cc2)N1` reads -3.96% (inactive); that for `NC(=S)NN=Cc1ccc(OC(=O)COc2cc(Cl)c(Cl)cc2Cl)cn1`, 0.559% (inactive).
For the molecule `O=c1c2c3c(sc2n(CCN2CCCC2)c(=O)n1Cc1ccccc1)CCCCC3`, the max response, negative = inhibition was -21.9% (inactive).
The result for `CSc1ccccc1NC(=O)CN(C)CC(=O)Nc1ccc(Cl)cc1[N+](=O)[O-]` reads -10.8% (inactive); that for `CCCCC(=O)N(c1ccc(OC)cc1)C1C=CS(=O)(=O)C1` (configuration not stated), -109% (active).
With `O=S1(=O)C[C@@H](N2CCN(CCO)CC2)[C@H](COCc2ccccc2)N1`, the max response, negative = inhibition was 1.72% (inactive).
For `CCc1ccc(OCC(O)CN2CCN(CCO)CC2)cc1` (configuration not stated), the max response, negative = inhibition was 18.7% (inactive).
The same measure for `OCCC#Cc1ccc(CN2CCN(Cc3ccsc3)C(CCO)C2)cc1` (configuration not stated): -22.9% (inactive); for `CSc1ccc(CN2CCC2(C)C(=O)Nc2ccc(C)c(O)c2)cc1` (configuration not stated): 51.8% (inactive).
For the molecule `COc1ccc(CN2C(=O)C(CC(=O)NCc3cccc4ccccc34)CC(C(=O)N3CCOCC3)=C2C)cc1` (configuration not stated), the max response, negative = inhibition is -2.29% (inactive).
Consider `O=C(c1cc(C(=O)N2CCN(c3ccc(F)cc3)CC2)cc([N+](=O)[O-])c1)N1CCN(c2ccc(F)cc2)CC1`, for which the max response, negative = inhibition was -2.24% (inactive).
On to `O=C(NCc1cccnc1)c1cc(C2CCCN(C(=O)CCCc3ccccc3)C2)on1` (configuration not stated), for which the max response, negative = inhibition was 33.8% (inactive).
In the case of `CCCNC(=O)C1(C)CCN(C(=O)c2ccc(F)cc2Cl)C1` (configuration not stated), the max response, negative = inhibition was 1.43% (inactive).
In the case of `Cc1nnc(SCC(=O)NNC(=O)c2ccc(Cl)cc2)n1CC1CCCO1` (configuration not stated), the max response, negative = inhibition is -18.7% (inactive).
Regarding `O=C(CCS(=O)(=O)c1cccc2nsnc12)N1CCN(c2ccccc2F)CC1`, the max response, negative = inhibition was 1.65% (inactive).
For `CCCCCCCCNS(=O)(=O)CCNC1CCCCC1`, the max response, negative = inhibition is -69.1% (active).
On to `C[C@H]1CN([C@@H](C)CO)C(=O)CCCn2nncc2CO[C@@H]1CN(C)Cc1ccc(Oc2ccccc2)cc1`, for which the max response, negative = inhibition is -10.5% (inactive).
As to `CCCCn1nnnc1C(c1cc2ccccc2o1)N(C)Cc1ccc(Cl)c(Cl)c1` (configuration not stated), the max response, negative = inhibition was 16.5% (inactive).
Turning to `CCN(CC)CCNC(=O)c1cc(S(C)(=O)=O)ccc1OC`, the max response, negative = inhibition is -60.5% (active).
The result for `COc1ccc(C(=O)N2CCCCC2c2cc(C(=O)Nc3ccccc3)no2)cc1` (configuration not stated) reads -19.9% (inactive).
The same measure for `N#Cc1ccc(-c2nc3c(Cl)cc(C(F)(F)F)cn3c2Cc2ccccc2C(F)(F)F)cc1`: 8.9% (inactive); for `O=C(CO/N=C/c1ccccc1OC(F)F)NC1CCCC1`: 8.59% (inactive); for `COc1ccc(C(CNC(=O)c2ccc(S(=O)(=O)Nc3ccccc3C)cc2)N2CCOCC2)cc1` (configuration not stated): -0.45% (inactive).
Take `CC(=O)Nc1cccc(-c2ccnc3c2CC(C)(C(=O)NCc2ccccc2)O3)c1` (configuration not stated): the max response, negative = inhibition is 0% (inactive).
In the case of `Cc1ccc([C@H]2C[C@H](O)[C@@H](n3cc(COC(=O)c4ccccc4)nn3)CN2CC2CCCCC2)cc1`, the max response, negative = inhibition is 1.62% (inactive).
In the case of `COc1ccc2c(-c3ccccc3)cc(SCC(=O)N(C)C3CCS(=O)(=O)C3)nc2c1` (configuration not stated), the max response, negative = inhibition was 0.687% (inactive).
With `O=C(NC1CCCC1)C1c2ccccc2OCC(=O)N1Cc1ccccc1` (configuration not stated), the max response, negative = inhibition is 4.78% (inactive).
Consider `Cc1nonc1C(=O)N/N=C/c1ccc(O)cc1`, for which the max response, negative = inhibition was 20.2% (inactive).
For `COc1cccc(CNc2nc(NCc3cccs3)nc3ccsc23)c1`, the max response, negative = inhibition is -28.6% (inactive).
For the molecule `CCC(C)NCCOCCOc1ccc(Br)cc1C` (configuration not stated), the max response, negative = inhibition is -71.5% (active).
Turning to `CC1(C(=O)NCc2ccccc2)CSCC(=O)N1CCCN1CCOCC1` (configuration not stated), the max response, negative = inhibition is 2.3% (inactive).
The result for `CCN1CCN(c2ccc([N+](=O)[O-])cc2C(=O)c2ccc(Cl)cc2)CC1` reads -55.6% (active); that for `CCn1cc(C(=O)NCCCN2CCCCCC2)c(=O)c2cc(S(=O)(=O)N3CCc4ccccc4C3)ccc21`, -2.35% (inactive); that for `CCc1nnc(NC(=O)c2ccco2)s1`, -7.74% (inactive).
In the case of `CCc1ccccc1NC(=S)N(CCN1CCCCCC1)Cc1ccco1`, the max response, negative = inhibition was -28.8% (inactive).
`Cc1ccc(CNCc2ccc3c(c2)OCO3)c(C)c1`: the max response, negative = inhibition was -3.23% (inactive).
With `COc1cccc(CC2(CO)CCN(Cc3cnc(-c4cccc(C)c4)nc3)CC2)c1`, the max response, negative = inhibition was 33.5% (inactive).
Regarding `O=C(CSc1ncn[nH]1)NCc1ccc2c(c1)OCO2`, the max response, negative = inhibition is 5.23% (inactive).
As to `Cc1c(NS(=O)(=O)c2ccc(NC3CCCC3)c([N+](=O)[O-])c2)c(=O)n(-c2ccccc2)n1C`, the max response, negative = inhibition is -21.5% (inactive).
For the molecule `Cn1nccc1C(=O)N1CCCC(C(=O)c2ccc(Oc3ccccc3)cc2)C1` (configuration not stated), the max response, negative = inhibition was 22.9% (inactive).
The result for `Cc1cc(C)nc(S/C=C/C(=O)c2ccccc2)n1` reads -62.5% (active); that for `O=C(c1ccc(Br)o1)N1CCN(CCOc2ccccc2)CC1`, 27.8% (inactive); that for `O=S1(=O)CC(N2CCN(CCO)CC2)CN1C1CCCC1` (configuration not stated), 8.42% (inactive).
Take `Fc1cccc(Cc2c(-c3cccc(Cl)c3)nc3ccc(Br)cn23)c1`: the max response, negative = inhibition was 12.6% (inactive).
Take `Cn1cccc1/C=C1\SC(=S)N(NC(=O)c2ccc(Cl)cc2)C1=O`: the max response, negative = inhibition was -70.7% (active).
As for `CN(Cc1ccccc1)C(=O)c1cccc(C(=O)N(C)Cc2ccccc2)c1`, the max response, negative = inhibition is -13% (inactive).
As to `COCC(C)NCc1cc(Br)ccc1OC` (configuration not stated), the max response, negative = inhibition is 13.9% (inactive).
The same measure for `O=C(NC1CCN(Cc2ccccc2)CC1)c1ccc(Oc2cc(Cl)cc(Cl)c2)o1`: -87.6% (active); for `Cc1ccc(-c2nc3ccc(Br)cn3c2Cc2ccccc2C(F)(F)F)cc1`: -15% (inactive); for `CCOC(=O)[C@]12CCCC=C1N(Cc1cccc3ccccc13)C(=O)[C@H](CC(=O)NCC13CC4CC(CC(C4)C1)C3)C2`: -25.2% (inactive).
The same measure for `c1ccc(-n2nnnc2NC2CCCCCC2)cc1`: -9.29% (inactive); for `O=C(Nc1cc(F)ccc1F)c1ccc2c(=O)n3c(nc2c1)CCC3`: 8.55% (inactive).
The result for `Cc1ccc(-c2cc(C(=O)NC3CCN(Cc4ccccc4)CC3)c3ccccc3n2)cc1` reads -13.4% (inactive); that for `CCC(C)(C)n1nnnc1C(c1cccs1)N1CCN(Cc2ccccc2)CC1` (configuration not stated), -56.8% (active).
With `Cc1cc(C=O)c(C)n1-c1ccc(NC2CCCCC2)c([N+](=O)[O-])c1`, the max response, negative = inhibition is -55.1% (active).
Take `COc1ccc(C(CNC(=O)c2cccnc2SC)N2CCOCC2)cc1` (configuration not stated): the max response, negative = inhibition was -18.5% (inactive).
Regarding `CCOc1ccccc1-c1nc(CN2CCC(C(=O)N3CCOCC3)CC2)c(C)o1`, the max response, negative = inhibition was -15.7% (inactive).
For `Cc1cc(OCCN2CCCC2)ccc1C(C)C`, the max response, negative = inhibition is 0% (inactive).
Take `COc1ccc(NC(=O)C2Cc3c(-c4cccc(NC(C)=O)c4)ccnc3O2)cc1OC` (configuration not stated): the max response, negative = inhibition is 0% (inactive).
With `CCOc1cc(C)c(S(=O)(=O)NCc2ccccn2)cc1C`, the max response, negative = inhibition is 4.2% (inactive).
On to `CC(C)c1ccc(OCC(O)CN2CCN(c3ccccn3)CC2)cc1` (configuration not stated), for which the max response, negative = inhibition is -29.5% (inactive).
The result for `COc1ccc(-c2cc(C(=O)NCCCN3CCOCC3)no2)cc1` reads 1.86% (inactive).
